Assay results taken from PubChem BioAssay (NCATS).
Results filed as inconclusive are left out. The source made the active and inactive calls. The call rests on the fitted dose curve; in most records, active means well fitted curve in the direction sought with a large enough effect; inconclusive means small, poorly fitted or top-dose-only effect, or another doubt; inactive means no such curve, though single readings can be large; an effect the other way counts as inactive or inconclusive.

Tests used:
[1] = target: Glutathione peroxidase 1 (Homo sapiens) (UniProt P07203); test: Primary qHTS Assay for Inhibitors of Recombinant Selenoprotein Glutathione Peroxidase 1 (GPX1) (AID 1845191); further: nearly all actives have a fitted effect of over 65% in size; on activity, negative = inhibition: on the % scale 0 is the no-effect control and ±100 the full control effect
Summary of the method: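 Recombinant GPX1 (10 nM final) was preincubated with compound for 30 min at room temperature, then reacted with 1 mM GSH, 0.5 mM CHP, 0.5 mM NADPH and 100 nM glutathione reductase; NADPH fluorescence (340/450 nm) was read at 0 and 15 min.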

[2] = target: Phospholipid hydroperoxide glutathione peroxidase GPX4 (Homo sapiens) (UniProt P36969); test: Primary qHTS Assay for Inhibitors of Recombinant Selenoprotein Glutathione Peroxidase 4 (GPX4) (AID 1845192); further: nearly all actives have a fitted effect of over 65% in size; on activity change, negative = inhibition: series mostly up to about 50 µM; on the % scale 0 is the no-effect control and ±100 the full control effect
Summary of the method: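 GR-coupled readout: 100 nM GR, 1 mM GSH, 0.5 mM NADPH; NADPH fluorescence (ex 340/em 450 nm) read at t=0 and after 15 min RT. GPX4 200 nM, preincubated 30 min with compound; substrate 0.5 mM CHP.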

[3] = target: Luciferin 4-monooxygenase (Photinus pyralis) (UniProt P08659); test: Primary firefly luciferase (FLuc) qHTS assay for identification of artifact compounds. (AID 1845220); further: nearly all actives have a fitted effect of over 60% in size; further: potency means the concentration at half of the fitted maximal effect;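 on activity change, negative = inhibition: series mostly up to about 54 µM; plate controls were DMSO vehicle for no effect and no enzyme for full effect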
Summary of the method: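 In this counter-screen for luciferase artifacts, test compounds met substrate (10 uM each luciferin and ATP) before 10 nM enzyme started the reaction. Light output was measured 5 min later.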

[4] = Primary fluorescence-based thiol-reactive (MSTI) qHTS assay for identification of artifact compounds. (AID 1845221); further: nearly all actives have a fitted effect of over 65% in size; further: potency means the concentration at half of the fitted maximal effect;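 on activity change, negative = thiol reactive: series mostly up to about 54 µM; thiol-reactive compounds lower the probe fluorescence signal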
Summary of the method: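 A multi-concentration qHTS design tested compounds against 4 uM MSTI, pH 7.4 phosphate-buffered saline. Plates were protected from light for 1 h at room temperature before imaging fluorescence.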

[5] = tested on: Nanoluciferase (engineered Oplophorus gracilirostris luciferase); test: Primary Nanoluciferase (NLuc) qHTS assay for identification of artifact compounds. (AID 1845222);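 further: NLuc secreted into diluted conditioned medium of S16 cells; series mostly up to about 54 µM; 0% = DMSO and -100% = no enzyme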
Summary of the method: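 Using secreted nanoluciferase in S16 culture medium (0.22 um filtered, 1:55 dilution), compounds were preincubated 15 min at RT. Signal was generated with Nano-Glo reagent (1:100) over 5 min.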

Glutathione peroxidase 1 (Homo sapiens), sequence (P07203 whole entry, looked up): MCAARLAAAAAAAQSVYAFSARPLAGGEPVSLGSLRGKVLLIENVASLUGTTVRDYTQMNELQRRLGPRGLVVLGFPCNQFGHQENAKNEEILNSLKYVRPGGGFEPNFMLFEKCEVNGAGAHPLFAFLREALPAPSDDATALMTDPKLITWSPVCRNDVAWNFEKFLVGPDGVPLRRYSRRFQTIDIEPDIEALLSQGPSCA
Phospholipid hydroperoxide glutathione peroxidase GPX4 (Homo sapiens), sequence (P36969 whole entry, looked up): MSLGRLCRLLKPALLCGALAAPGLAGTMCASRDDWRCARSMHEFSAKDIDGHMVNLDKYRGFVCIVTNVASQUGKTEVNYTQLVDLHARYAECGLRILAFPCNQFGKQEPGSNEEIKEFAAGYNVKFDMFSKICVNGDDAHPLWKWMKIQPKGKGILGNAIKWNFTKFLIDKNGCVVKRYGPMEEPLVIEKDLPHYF

C=C(CC/C=C(\C)C(=O)O)C1(O)CC=C(C)CC1 (stereo not given)
inactive: Potency [1] | Potency [2] | Potency [3] | Potency [4] | Potency [5]

CC(=O)O[C@@H]1C=C2[C@H](CC[C@@]3(C)[C@@]2(O)CC[C@H]2Cc4c([nH]c5ccccc45)[C@@]23C)O[C@@H]1C(C)(C)O
inactive: Potency [1] | Potency [2] | Potency [3] | Potency [5]
active: Potency [4] 4.12 µM

NC(Cc1c[nH]c2ccc(O)cc12)C(=O)O (stereo not given)
inactive: Potency [1] | Potency [2] | Potency [3] | Potency [5]
active: Potency [4] 16.8 µM

COc1cccc(CNc2ccc(S(=O)(=O)Nc3nc4ccccc4s3)cc2)c1O
inactive: Potency [1] | Potency [2] | Potency [3] | Potency [4] | Potency [5]

CC(=O)O[C@@H]1[C@H](O[C@@H]2OC[C@](O)(CO)[C@H]2O)[C@@H](O[C@@H]2O[C@@H](C)[C@H](O)[C@@H](O[C@@H]3O[C@H](CO)[C@@H](O)[C@H](O)[C@H]3O)[C@H]2O)[C@H](OC(=O)[C@]23CCC(C)(C)C[C@H]2C2=CCC4[C@@]5(C)C[C@H](O)[C@H](O[C@@H]6O[C@H](C(=O)O)[C@@H](O)[C@H](O)[C@H]6O)[C@@](C)(C(=O)O)C5CC[C@@]4(C)[C@]2(C)CC3)O[C@@H]1C (stereo not given in full)
inactive: Potency [1] | Potency [2] | outcome [3] inactive [at 11.6 µM] | activity change, negative = thiol reactive [4] 238% [at 11.5 µM] | activity, negative = inhibition [5] 0% [at 11.6 µM]

CC1(C)CC[C@]2(C(=O)O[C@@H]3O[C@H](CO)[C@@H](O)[C@H](O)[C@H]3O)CC[C@]3(C)C(=CCC4[C@@]5(C)CC[C@H](O[C@@H]6O[C@H](C(=O)O)[C@@H](O)[C@H](O)[C@H]6OC6OC(CO)C(O)C(O)C6O)C(C)(C)C5CC[C@]43C)[C@@H]2C1 (stereo not given in full)
inactive: Potency [1] | Potency [2] | activity change, negative = inhibition [3] 1.1% [at 11.6 µM] | activity change, negative = thiol reactive [4] 43.7% [at 11.5 µM] | activity, negative = inhibition [5] 0.31% [at 11.6 µM]

COc1ccc(CCC(=O)c2c(O)cc(O[C@@H]3O[C@H](CO)[C@@H](O)[C@H](O)[C@H]3O[C@@H]3O[C@@H](C)[C@H](O)[C@@H](O)[C@H]3O)cc2O)cc1O
inactive: Potency [1] | Potency [2] | Potency [3] | Potency [4] | Potency [5]

O=C(/C=C/C=C/c1ccc2c(c1)OCO2)N1CCCCC1
inactive: Potency [1] | Potency [2] | Potency [4] | Potency [5]
active: Potency [3] 10.7 µM

COc1cc(C(=O)OCC2=CCC3C(C(=O)O)=COC(O[C@@H]4O[C@H](CO)[C@@H](O)[C@H](O)[C@H]4O)C23)ccc1O (stereo not given in full)
active: Potency [4] 11.6 µM
inactive: Potency [1] | Potency [2] | Potency [3] | Potency [5]

COc1cc2nc(=NC(=O)c3cccnc3)n3c(c2cc1OC)NCC3
inactive: Potency [1] | Potency [2] | Potency [3] | Potency [4] | Potency [5]

C/C=C/C=C/C1=C2C(=O)C3(C)C4C(C(=O)CC(O)/C=C/C)=C(O1)C1(C)C2C2(C)OC1(O)C4(C)OC23O (stereo not given)
active: Potency [4] 5.82 µM
inactive: Potency [1] | Potency [2] | Potency [3] | Potency [5]

C/C(=C\CC[C@H](CO)[C@@H]1CC[C@]2(C)C3=C(CC[C@@]12C)[C@@]1(C)CCC(=O)C(C)(C)C1CC3)C(=O)O (stereo not given in full)
inactive: Potency [1] | Potency [2] | Potency [3] | Potency [4] | Potency [5]

COc1cccc(OC)c1-c1cc(C(=O)N[C@@H](CC(C)C)C(=O)O)nn1-c1ccnc2cc(Cl)ccc12
inactive: Potency [1] | Potency [2] | Potency [3] | Potency [4] | Potency [5]

CC1C2=CC(=O)OC2(O)CC2C1C(O)CC1C(C)(CO)CCCC21C (stereo not given)
inactive: Potency [1] | Potency [2] | Potency [3] | Potency [4] | Potency [5]

CC/C=C\C(O)C(O)C1=C(C)C(=O)C2(O1)C(=O)NC(OC)(C(=O)c1ccccc1)C2O (stereo not given)
active: Potency [4] 4.62 µM
inactive: Potency [1] | Potency [2] | Potency [3] | Potency [5]

CC1(C)C[C@H]2C=C(C=O)[C@]3(C(=O)O)C[C@]3(C)[C@H]2C1
active: Potency [4] 11.9 µM
inactive: Potency [1] | Potency [2] | Potency [3] | Potency [5]

CC1CC(=O)C2=C(O1)OC1(C)CCC3C(C)(C)C4OC4C(=O)C3(C)C1C2 (stereo not given)
active: Potency [4] 16.5 µM
inactive: Potency [1] | Potency [2] | Potency [3] | Potency [5]

CC(C/C=C/C(C)(C)O)C1CCC(C)(O)C(O)C1 (stereo not given)
inactive: Potency [1] | Potency [2] | Potency [3] | Potency [4] | Potency [5]

Cc1cc(C(=O)N2Cc3cnn(C)c3Nc3ccccc32)ccc1CNC(=O)N1CCN(Cc2cc(O)cc(O)c2)CC1
inactive: Potency [1] | Potency [2] | Potency [3] | Potency [4] | Potency [5]

CC1(C)CC[C@]2(C(=O)O[C@@H]3O[C@H](CO[C@@H]4O[C@H](CO[C@@H]5O[C@H](CO)[C@H](O)[C@H](O)[C@H]5O)[C@@H](O)[C@H](O)[C@H]4O)[C@@H](O)[C@H](O[C@@H]4O[C@H](CO)[C@@H](O)[C@H](O)[C@H]4O)[C@H]3O)[C@H](O)C[C@]3(C)C(=CCC4[C@@]5(C)CC[C@H](O[C@@H]6OC[C@@H](O)[C@H](O)[C@H]6O)[C@@](C)(C(=O)O)C5CC[C@]43C)[C@@H]2C1 (stereo not given in full)
inactive: Potency [1] | Potency [2] | outcome [3] inactive [at 11.6 µM] | activity change, negative = thiol reactive [4] 27.9% [at 11.5 µM] | activity, negative = inhibition [5] -3.7% [at 11.6 µM]

C[C@@H]1CC[C@]2(C(=O)O[C@@H]3O[C@H](CO[C@@H]4O[C@H](CO)[C@@H](O)[C@H](O)[C@H]4O)[C@@H](O)[C@H](O)[C@H]3O)CC[C@]3(C)C(=CCC4[C@@]5(C)CC[C@H](O)[C@](C)(C(=O)O)C5CC[C@]43C)[C@@H]2[C@]1(C)O (stereo not given in full)
inactive: Potency [1] | Potency [2] | activity change, negative = inhibition [3] -0.663% [at 11.6 µM] | activity change, negative = thiol reactive [4] 22.8% [at 11.5 µM] | activity, negative = inhibition [5] 2.17% [at 11.6 µM]
